The whole screen tested about 310,000 compounds, of which about 14,000 (4.5%) showed an effect of 50% or more. The effect is printed as a negative number. This is one part of a sample in which strong results are shown more often than they occur.
The molecules below were run against human ether-à-go-go-related gene (hERG) potassium channel (human, UniProt Q12809) (assay: primary screen, population patch clamp on CHO cells stably expressing hERG; higher = less effect of the substance).
human ether-à-go-go-related gene (hERG) potassium channel, sequence (Q12809 whole entry, looked up): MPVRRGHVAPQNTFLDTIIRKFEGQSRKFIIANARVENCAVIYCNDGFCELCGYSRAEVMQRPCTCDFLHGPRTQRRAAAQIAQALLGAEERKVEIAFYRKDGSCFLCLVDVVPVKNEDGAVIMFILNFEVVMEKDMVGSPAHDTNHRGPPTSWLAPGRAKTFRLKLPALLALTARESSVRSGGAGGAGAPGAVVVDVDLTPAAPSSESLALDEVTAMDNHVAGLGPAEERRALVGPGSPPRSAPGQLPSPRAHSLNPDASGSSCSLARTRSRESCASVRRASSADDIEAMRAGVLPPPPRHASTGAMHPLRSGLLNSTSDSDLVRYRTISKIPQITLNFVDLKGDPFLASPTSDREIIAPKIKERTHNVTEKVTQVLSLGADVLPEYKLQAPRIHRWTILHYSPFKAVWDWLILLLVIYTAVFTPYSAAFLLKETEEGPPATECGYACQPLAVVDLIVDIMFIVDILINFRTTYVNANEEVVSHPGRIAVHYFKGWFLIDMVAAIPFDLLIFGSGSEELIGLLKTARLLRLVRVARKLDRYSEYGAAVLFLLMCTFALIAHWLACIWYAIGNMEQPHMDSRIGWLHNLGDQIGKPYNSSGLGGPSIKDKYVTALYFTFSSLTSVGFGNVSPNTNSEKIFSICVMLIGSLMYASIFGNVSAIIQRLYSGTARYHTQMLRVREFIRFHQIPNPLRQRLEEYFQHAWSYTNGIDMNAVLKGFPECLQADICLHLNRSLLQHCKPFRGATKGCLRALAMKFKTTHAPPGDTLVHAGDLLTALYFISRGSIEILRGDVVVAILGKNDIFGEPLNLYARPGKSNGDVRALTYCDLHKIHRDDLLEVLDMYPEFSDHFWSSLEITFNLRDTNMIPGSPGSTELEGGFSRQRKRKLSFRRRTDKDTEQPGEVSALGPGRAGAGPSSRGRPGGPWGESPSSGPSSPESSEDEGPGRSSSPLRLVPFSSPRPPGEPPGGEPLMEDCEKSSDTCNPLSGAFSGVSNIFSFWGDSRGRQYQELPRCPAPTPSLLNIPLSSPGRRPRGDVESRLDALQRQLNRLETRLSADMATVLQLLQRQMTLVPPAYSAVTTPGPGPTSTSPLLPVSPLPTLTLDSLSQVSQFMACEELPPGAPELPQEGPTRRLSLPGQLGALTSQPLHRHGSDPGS
In the case of `O=C(COC(=O)c1cc(-c2ccncc2)nc2ccccc12)Nc1ccc2c(c1)OCO2`, the “hERG current change (%, negative = inhibition) at 10uM” value is reported as 2.21%. For `CCOc1cc(CNCCCN2CCOCC2)ccc1OCC(=O)Nc1cccc2ccccc12.Cl`, the “hERG current change (%, negative = inhibition) at 10uM” value was -7.77%. For `COc1cccc(/C=C(/C#N)c2ccc(F)cc2)c1OCc1cccc(C(=O)O)c1`, the “hERG current change (%, negative = inhibition) at 10uM” value was 11.4%. `COc1ccc(CCN2C(=O)CC(Cc3ccccc3)C2=O)cc1OC` (stereo not drawn) was tested, and the “hERG current change (%, negative = inhibition) at 10uM” value was -17.2%. For `CCOC(=O)C1(CCc2ccccc2)CCN(Cc2c(O)cccc2OC)CC1`, the “hERG current change (%, negative = inhibition) at 10uM” value was -95.1%. `COc1ccc(Nc2nc(C(=O)NCc3ccco3)cs2)cc1` was tested, and the “hERG current change (%, negative = inhibition) at 10uM” value was -14.4%. For `CCOc1ccc(C(=O)NCC(=O)Nc2ccncc2)cc1OCC`, the “hERG current change (%, negative = inhibition) at 10uM” value was 4.58%. For `COc1cccc(N2CCN(S(=O)(=O)c3cc4c(cc3Cl)NC(=O)CO4)CC2)c1`, the “hERG current change (%, negative = inhibition) at 10uM” value was 12%. For `COc1ccc(CCC(=O)N2CCN(c3ccc([N+](=O)[O-])cc3)CC2)cc1OC`, the “hERG current change (%, negative = inhibition) at 10uM” value was -81.5%. `FC(F)(F)c1cccc(Cc2noc(CN3CCCC3)n2)c1` was tested, and the “hERG current change (%, negative = inhibition) at 10uM” value was 15.6%. For `CCOC(=O)c1ccc(NC(=O)N(CC)CC)cc1`, the “hERG current change (%, negative = inhibition) at 10uM” value was 4.46%. `CCn1cc(CN2CCC(n3nccc3NC(=O)C3CCCC3)CC2)c(C)n1` was tested, and the “hERG current change (%, negative = inhibition) at 10uM” value was -12.4%. In the case of `COCCCNCCC(CCC(C)C)c1ccc2c(c1)OCO2.Cl` (stereo not drawn), the “hERG current change (%, negative = inhibition) at 10uM” value is reported as -80.2%. With `O=C(Cn1nc(CNc2ccc(Cl)cc2)[n+]2c1CCCCC2)c1ccccc1.[Br-]` the “hERG current change (%, negative = inhibition) at 10uM” value was 9.17%. For `CCOC(=O)N1CCc2c(sc3nc(SC(C)C)n(N)c(=O)c23)C1`, the “hERG current change (%, negative = inhibition) at 10uM” value was -20.9%. `CC(=O)Cn1ncc(N2CCOCC2)c(Cl)c1=O` was tested, and the “hERG current change (%, negative = inhibition) at 10uM” value was 4.26%. With `CN(CC(=O)Nc1ccccc1Br)C(=O)CN1CCN(Cc2ccc(Cl)cc2)CC1` the “hERG current change (%, negative = inhibition) at 10uM” value was -66.9%. With `OC(COc1cccc2ccccc12)CN1CCCC1` (stereo not drawn) the “hERG current change (%, negative = inhibition) at 10uM” value was -29.4%. For `CCOC(=O)c1ccc(S(=O)(=O)NNC(=O)COc2ccccc2C)cc1`, the “hERG current change (%, negative = inhibition) at 10uM” value was 27.5%. In the case of `COc1cc(/C=C(/C(=O)c2cccs2)c2nc3ccccc3[nH]2)ccc1O`, the “hERG current change (%, negative = inhibition) at 10uM” value is reported as -22.2%. With `COc1cc(CNn2nnnc2N)ccc1OCc1c(Cl)cccc1Cl` the “hERG current change (%, negative = inhibition) at 10uM” value was -1.22%. For `O=C(Nc1ccc2c(c1)OCO2)NC1CCN(Cc2ccccc2)CC1`, the “hERG current change (%, negative = inhibition) at 10uM” value was -24.8%. In the case of `Cc1ccc2c(O)c(C)c(=O)[nH]c2n1`, the “hERG current change (%, negative = inhibition) at 10uM” value is reported as 24.3%. `CC(C)(C)c1ccc(/C([O-])=C(/C(=S)NCc2ccco2)[n+]2ccccc2)cc1` was tested, and the “hERG current change (%, negative = inhibition) at 10uM” value was 6.63%. In the case of `OC(COc1ccc(-c2ccccc2)cc1)CN1CCOCC1` (stereo not drawn), the “hERG current change (%, negative = inhibition) at 10uM” value is reported as -19.7%. For `O=C(CC1(O)C(=O)Nc2ccccc21)c1ccc2c(c1)OCO2` (stereo not drawn), the “hERG current change (%, negative = inhibition) at 10uM” value was -3.95%. For `O=C(Nc1ccccc1)C1(c2ccccc2)CC1(Cl)Cl` (stereo not drawn), the “hERG current change (%, negative = inhibition) at 10uM” value was -18.1%. In the case of `CCCCc1nc2c(C)c(N)cnc2n1Cc1cccc([N+](=O)[O-])c1`, the “hERG current change (%, negative = inhibition) at 10uM” value is reported as -44.1%. `COc1ccc(S(=O)(=O)CCC(=O)N(C)c2ccc(OC)cc2OC)cc1` was tested, and the “hERG current change (%, negative = inhibition) at 10uM” value was -12.8%. For `CC(C(=O)Nc1ccccc1-c1ccccc1)N1CCN(Cc2ccccc2)CC1` (stereo not drawn), the “hERG current change (%, negative = inhibition) at 10uM” value was -72.2%. For `O=C1C=C(NCc2ccncc2)CC(c2ccccc2)C1` (stereo not drawn), the “hERG current change (%, negative = inhibition) at 10uM” value was -70.7%. With `Cc1ccc(C(=O)NC(=S)Nc2ccccc2C(F)(F)F)cc1` the “hERG current change (%, negative = inhibition) at 10uM” value was 16.3%. `CCOc1ccc(OCCCCNCCN)cc1.O=C(O)C(=O)O` was tested, and the “hERG current change (%, negative = inhibition) at 10uM” value was 5.79%. For `C/C(=N/NS(=O)(=O)c1cc(C)ccc1C)c1ccncc1`, the “hERG current change (%, negative = inhibition) at 10uM” value was 11%. For `CC(C)c1cccc(OCCCCN(C)C)c1.O=C(O)C(=O)O`, the “hERG current change (%, negative = inhibition) at 10uM” value was -14.1%. For `Cc1cccc(C(=O)N2N=C(c3ccc(NS(C)(=O)=O)cc3)CC2c2cccs2)c1` (stereo not drawn), the “hERG current change (%, negative = inhibition) at 10uM” value was -8.44%. For `Cc1ccc(NC(=O)CN(C)C(=O)Cc2ccc(Cl)c(Cl)c2)cc1`, the “hERG current change (%, negative = inhibition) at 10uM” value was 11.8%. `CN(C)c1ccc2c3c(ccc(N(C)C)c13)C(=O)OC2` was tested, and the “hERG current change (%, negative = inhibition) at 10uM” value was -59.1%. In the case of `COc1cc(C(=O)N/N=C/c2sc(N3CCOCC3)nc2-c2ccccc2)cc(OC)c1OC`, the “hERG current change (%, negative = inhibition) at 10uM” value is reported as 3.33%. For `COc1ccccc1-n1cc([C@@H]2C[C@H]3CN(c4ccccc4)C(=O)[C@]34CCCN24)cn1`, the “hERG current change (%, negative = inhibition) at 10uM” value was -17.1%. `CC1=C(C(=O)N2CCOCC2)C(c2c(C)cc(C)cc2C)NC(=S)N1` (stereo not drawn) was tested, and the “hERG current change (%, negative = inhibition) at 10uM” value was 10.5%. For `COc1ccc(C)cc1S(=O)(=O)NCCN1CCOCC1`, the “hERG current change (%, negative = inhibition) at 10uM” value was 17.5%.

From paper PMC4336329 (PLoS ONE, 2015)
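Note: peak tail current of the secondary pulse compared with the same well before compound.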
